Assay results: PubChem BioAssay (Tox21)
“And” between values parts separate entries of the source, which are not always exact repeats. Equal values may be shown once. Inconclusive results are not listed. Some structures have more than one record in an assay (separate samples or runs), and their calls can disagree. The source made the active and inactive calls. Unless noted, calls follow the shape of the dose curve; as a rule, active = well fitted curve in the direction sought with a large enough effect in the repeat runs; inconclusive = weak or mixed curves; inactive = no such curve, though single readings can be large; an effect the other way counts as inactive or inconclusive.

Columns and labels:
[1] = target: Luciferin 4-monooxygenase (Photinus pyralis) (UniProt P08659); assay: qHTS assay to identify small molecule inhibitors of firefly luciferase (AID 1224835); also: nearly all actives have a fitted effect of over 25% in size
Procedure, shortened: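 Quantitative HTS format; KM concentrations of both substrates. Purified P. pyralis FLuc activity quantified from luminescence images.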

[2] = qHTS assay to identify small molecule agonists of the constitutive androstane receptor (CAR) signaling pathway - cell viability counter screen (AID 1224836); also: nearly all actives have a fitted effect of over 45% in size
Procedure, shortened: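 Fluorescence from CellTiter-Fluor indicates live cells after 23 h exposure. The human hepatoma line expresses hCAR and a CYP2B6-2.2kb reporter. Incubation medium contains 0.75 uM PK11195 (final).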

[3] = qHTS assay to identify small molecule antagonists of the constitutive androstane receptor (CAR) signaling pathway - cell viability counter screen (AID 1224837); also: nearly all actives have a fitted effect of over 45% in size
Procedure, shortened: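 In quantitative HTS format, compounds at 15 concentrations were applied to HepG2 cells double-transfected with hCAR and CYP2B6-2.2kb under 50 nM CITCO stimulation; live-cell protease activity was read after 23 hr via CellTiter-Fluor.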

[4] = qHTS assay to identify small molecule antagonists of the estrogen related receptor signaling pathway with the pleiotropic PPARgamma coactivator (PGC) from Tox21 10K library - cell viability counter screen (AID 1224840; active = well fitted cell-killing curve with a large enough effect in the repeat runs, not every such curve was filed as active; also: nearly all actives have a fitted effect of over 40% in size)
Procedure, shortened: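 Viability counter screen, PGC/ERR cells: 17.5 h compound exposure at 37 C, CellTiter-Fluor fluorescence endpoint.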

[5] = qHTS assay to identify small molecule antagonists of the estrogen related receptor signaling pathway with the pleiotropic PPARgamma coactivator (PGC) from Tox21 10K library (AID 1224841; call rule not given here; also: actives are mostly falling curves and most rising ones were filed inactive; nearly all actives have a fitted effect of over 50% in size)
Procedure, shortened: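 In the PGC/ERR line, DMSO solutions of test chemicals are pin-delivered to 2,000 cells/well six hours after dispensing. Following eighteen hours' incubation, One-Glo reagent is added and luminescence recorded.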

[6] = target: Thyrotropin receptor (Homo sapiens) (UniProt P16473); assay: qHTS assay to identify small molecule agonists of the thyroid stimulating hormone receptor (TSHR) signaling pathway (AID 1224843; calls by dose curve; also: nearly all actives have a fitted effect of over 45% in size)
Procedure, shortened: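 Compounds are titrated over 15 concentrations, in triplicate, onto TSHR-HEK293 cells seeded at 800/well. Plates sit 30 min at room temperature before cAMP-d2 and anti-cAMP cryptate are added; signal is read after a further hour.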

[7] = qHTS assay to identify small molecule agonists of the hypoxia (HIF-1) signaling pathway - cell viability counter screen (AID 1224844; calls by dose curve; also: nearly all actives have a fitted effect of over 50% in size)
Procedure, shortened: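 Same wells as the HIF-1 reporter screen; ME-180 cells carrying HRE-bla, 17 hr treatment at 37C; CellTiter-Glo luminescence read after 30 min at room temperature.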

[8] = qHTS assay to identify small molecule agonists of H2AX (AID 1224845; active = well fitted activation curve with a large enough effect in the signal ratio in the repeat runs, not every such curve was filed as active; the % refers to the signal ratio)
Procedure, shortened: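 Wild-type CHO-K1 cells plated overnight, then exposed 3 hr at 37C to compounds at 15 concentrations (0.76% DMSO). Lysed, then HTRF anti-pH2AX(S139)-cryptate/anti-H2AX-d2 detection after 24 hr at room temperature; emissions 665 and 620 nm.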

[9] = qHTS assay to identify small molecule agonists of H2AX - cell viability counter screen (AID 1224847; calls by dose curve; also: top concentration of the series differs between compounds; nearly all actives have a fitted effect of over 30% in size)
Procedure, shortened: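 Viability of CHO-K1 (wild type) cells after 3 hr compound exposure was measured by CellTiter-Glo luminescence.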

[10] = qHTS assay to identify small molecule agonists of the estrogen related receptor (ERR) signaling pathway from Tox21 library (AID 1224849; calls by dose curve; also: nearly all actives have a fitted effect of over 15% in size); settings: ERR reporter cell line, ONE-Glo luciferase, 18 h
Procedure, shortened: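 Reporter cells (ERR, NTP source) treated with Tox21 10K compounds 18 h, 37 C. Readout: ONE-Glo luminescence, 30 min RT.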

[11] = qHTS RealTime-Glo MT Cell Viability Assay in HepG2 cells - 24 hour (AID 1224867); also: nearly all actives have a fitted effect of over 50% in size
Procedure, shortened: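 Tox21 10K library screened in qHTS format on HepG2 cells carrying RealTime-Glo reagents. Compounds were added after a 5 h preincubation, and the luminescent signal from continuous culture was measured repeatedly during 40 h treatment.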

[12] = qHTS RealTime-Glo MT Cell Viability Assay in HEK293 cells - 32 hour (AID 1224868); also: nearly all actives have a fitted effect of over 50% in size; also: potency is read from the fitted curve at half-maximal effect
Procedure, shortened: (§1)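 Luminescence generated by NanoLuc from substrate produced by living HEK293 cells served as the viability signal. Each value reflects the reading at its stated time point during continuous 40 h compound exposure at 37 C.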

[13] = A CellTox Green Cytotoxicity Assay to monitor cytotoxicity in HEK293 cells - 0 hour (AID 1224869); also: nearly all actives have a fitted effect of over 50% in size
Procedure, shortened: (§2)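 Homogeneous no-lysis format: HEK293 cell suspension mixed with CellTox Green reagent, seeded, incubated 5 h at 37 C/5% CO2, then dosed by pintool with compound in DMSO.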

[14] = qHTS RealTime-Glo MT Cell Viability Assay in HepG2 cells - 40 hour (AID 1224870); also: nearly all actives have a fitted effect of over 50% in size
Procedure, shortened: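 HepG2 cells mixed with RealTime-Glo MT reagents (NanoLuc plus cell-permeant prosubstrate) were seeded at 600 cells/well, incubated 5 h at 37 C/5% CO2, then pinned with compounds in DMSO; nonlytic luminescence tracked viability during 40 h treatment.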

[15] = A CellTox Green Cytotoxicity Assay to monitor cytotoxicity in HEK293 cells - 40 hour (AID 1224871); also: nearly all actives have a fitted effect of over 45% in size
Procedure, shortened: as §2

[16] = qHTS RealTime-Glo MT Cell Viability Assay in HEK293 cells - 16 hour (AID 1224872)
Procedure, shortened: as §1

[17] = target: Nuclear receptor subfamily 1 group I member 3 (Homo sapiens) (UniProt Q14994); assay: qHTS assay to identify small molecule antagonists of the constitutive androstane receptor (CAR) signaling pathway (AID 1224838); also: nearly all actives have a fitted effect of over 40% in size
Procedure, shortened: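 CITCO-stimulated (50 nM final) HepG2 cells stably transfected with hCAR and CYP2B6-2.2kb luciferase were exposed to compounds at 15 concentrations for 24 h at 37 C/5% CO2. A luciferase reagent was added and luminescence recorded after 30 min.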

[18] = target: Nuclear receptor subfamily 1 group I member 3 (Homo sapiens) (UniProt Q14994); assay: qHTS assay to identify small molecule agonists of the constitutive androstane receptor (CAR) signaling pathway (AID 1224839);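 also: HepG2 cells stably carrying human CAR and a CYP2B6 luciferase reporter; nearly all actives have a fitted effect of over 15% in size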
Procedure, shortened: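 Stable hCAR/CYP2B6-2.2kb HepG2 line in DMEM with 10% FBS; compounds (15 concentrations) and 0.75 uM PK11195 final, 24 h at 37 C/5% CO2, then ONE-Glo luminescence after 30 min.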

[19] = qHTS assay to identify small molecule agonists of the hypoxia (HIF-1) signaling pathway (AID 1224846; active = well fitted activation curve with a large enough effect in the signal ratio in the repeat runs, not every such curve was filed as active; the % refers to the signal ratio)
Procedure, shortened: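 In ME-180 cells bearing an HRE-bla construct, 17 h treatment with DMSO-dissolved compounds at 37C was followed by CCF4-AM loading to quantify reporter induction.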
% is scaled to controls: 0 for no effect and ±100 for the full control effect.

Chain of Thyrotropin receptor (Homo sapiens) (P16473 whole entry, looked up): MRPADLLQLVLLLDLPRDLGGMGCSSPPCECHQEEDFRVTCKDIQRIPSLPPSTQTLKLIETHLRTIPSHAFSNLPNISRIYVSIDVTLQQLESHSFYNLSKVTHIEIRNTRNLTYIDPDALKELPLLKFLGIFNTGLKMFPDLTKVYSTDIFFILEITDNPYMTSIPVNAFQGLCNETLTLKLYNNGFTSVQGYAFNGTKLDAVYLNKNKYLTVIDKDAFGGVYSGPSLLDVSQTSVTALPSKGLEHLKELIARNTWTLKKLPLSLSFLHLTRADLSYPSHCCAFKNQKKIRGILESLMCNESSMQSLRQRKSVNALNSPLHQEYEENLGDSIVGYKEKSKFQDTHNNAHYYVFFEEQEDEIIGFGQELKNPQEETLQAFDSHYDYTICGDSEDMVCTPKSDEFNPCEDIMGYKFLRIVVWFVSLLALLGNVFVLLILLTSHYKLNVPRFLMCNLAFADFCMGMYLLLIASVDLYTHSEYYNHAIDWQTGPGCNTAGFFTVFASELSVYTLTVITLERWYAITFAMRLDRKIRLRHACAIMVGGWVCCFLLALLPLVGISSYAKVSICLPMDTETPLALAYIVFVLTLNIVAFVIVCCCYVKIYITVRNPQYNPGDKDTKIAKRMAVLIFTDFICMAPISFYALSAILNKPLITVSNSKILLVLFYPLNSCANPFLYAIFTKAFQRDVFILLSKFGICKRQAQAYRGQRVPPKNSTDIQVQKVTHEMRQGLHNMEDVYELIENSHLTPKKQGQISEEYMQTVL
Chain of Luciferin 4-monooxygenase (Photinus pyralis) (P08659 whole entry, looked up): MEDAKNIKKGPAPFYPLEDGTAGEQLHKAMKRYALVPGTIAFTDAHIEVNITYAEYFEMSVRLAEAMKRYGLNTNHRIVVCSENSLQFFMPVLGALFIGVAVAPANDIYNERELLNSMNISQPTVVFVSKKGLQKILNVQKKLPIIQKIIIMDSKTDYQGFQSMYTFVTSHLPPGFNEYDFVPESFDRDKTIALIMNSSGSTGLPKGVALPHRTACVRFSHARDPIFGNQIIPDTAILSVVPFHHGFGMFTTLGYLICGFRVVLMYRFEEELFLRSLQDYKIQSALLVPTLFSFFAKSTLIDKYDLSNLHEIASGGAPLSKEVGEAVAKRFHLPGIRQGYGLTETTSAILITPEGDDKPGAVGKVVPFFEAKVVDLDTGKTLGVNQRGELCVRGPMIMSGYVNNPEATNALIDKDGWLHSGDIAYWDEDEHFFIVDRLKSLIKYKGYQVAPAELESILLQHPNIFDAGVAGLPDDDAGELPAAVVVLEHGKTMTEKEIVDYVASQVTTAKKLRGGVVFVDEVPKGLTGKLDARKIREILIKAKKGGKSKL
Chain of Nuclear receptor subfamily 1 group I member 3 (Homo sapiens) (Q14994 whole entry, looked up): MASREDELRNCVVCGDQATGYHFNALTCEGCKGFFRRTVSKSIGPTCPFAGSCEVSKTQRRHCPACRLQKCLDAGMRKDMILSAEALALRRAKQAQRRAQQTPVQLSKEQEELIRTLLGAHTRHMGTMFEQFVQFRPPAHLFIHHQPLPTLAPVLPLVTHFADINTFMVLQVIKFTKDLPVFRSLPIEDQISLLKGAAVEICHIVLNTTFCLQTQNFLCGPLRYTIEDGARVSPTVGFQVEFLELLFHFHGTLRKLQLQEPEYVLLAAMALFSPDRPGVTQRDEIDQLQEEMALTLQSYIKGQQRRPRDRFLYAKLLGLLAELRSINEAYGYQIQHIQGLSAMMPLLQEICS

CCCN(CCC)S(=O)(=O)c1ccc(C(=O)O)cc1
inactive: Potency [1] | Potency [2] | Potency [3] | Potency [4] | Potency [5] | outcome [6] | Potency [7] | outcome [8] | outcome [9] | activity change, positive = activation ([10]; at 42.5 µM (top of the series)) 3.98% | activity change, positive = activation ([10]; at 92.4 µM (top of the series)) -17.4% and 3.56% | Potency [11] | Potency [12] | outcome [13] | Potency [14] | Potency [15] | Potency [16]

O=C(O)c1cccnc1
inactive: Potency [2] | Potency [3] | Potency [17] | Potency [18] | Potency [4] | outcome [6] | Potency [7] | outcome [8] | outcome [19] | outcome [9] | Potency [11] | Potency [12] | outcome [13] | Potency [14] | Potency [15] | Potency [16]

O=C(C1CCCCC1)N1CC(=O)N2CCc3ccccc3C2C1 (configuration not stated)
inactive: Potency [1] | Potency [2] | Potency [3] | Potency [18] | Potency [4] | Potency [5] | Potency [7] | outcome [8] | outcome [9] | activity change, positive = activation ([10]; at 42.5 µM (top of the series)) -13.9% | activity change, positive = activation ([10]; at 92.4 µM (top of the series)) -22.9% and -18.8% | Potency [11] | Potency [12] | outcome [13] | Potency [14] | Potency [15] | Potency [16]

C1N2CN3CN1CN(C2)C3
inactive: Potency [1] | Potency [2] | Potency [3] | Potency [17] | Potency [18] | Potency [4] | outcome [6] | Potency [7] | outcome [8] | outcome [19] | outcome [9] | Potency [11] | Potency [12] | outcome [13] | Potency [14] | Potency [15] | Potency [16]

Cn1cc[nH]c1=S
inactive: Potency [1] | Potency [2] | Potency [3] | Potency [18] | Potency [4] | outcome [6] | Potency [7] | outcome [8] | outcome [9] | Potency [11] | Potency [12] | outcome [13] | Potency [14] | Potency [15] | Potency [16]

C[C@]12C=CC(=O)C=C1CC[C@@H]1[C@@H]2[C@@H](O)C[C@@]2(C)[C@H]1CC[C@]2(O)C(=O)CO
inactive: Potency [1] | Potency [2] | Potency [3] | Potency [17] | Potency [18] | Potency [4] | Potency [7] | outcome [8] | outcome [9] | Potency [11] | Potency [12] | outcome [13] | Potency [14] | Potency [15] | Potency [16]

CNC[C@H](O)c1cccc(O)c1
inactive: Potency [2] | Potency [3] | Potency [17] | Potency [18] | Potency [4] | Potency [7] | outcome [8] | outcome [19] | outcome [9] | activity change, positive = activation ([10]; at 42.5 µM (top of the series)) 5.4% | activity change, positive = activation ([10]; at 92.4 µM (top of the series)) -1.31% and 0.843% | Potency [11] | Potency [12] | outcome [13] | Potency [14] | Potency [15] | Potency [16]

COc1c2occc2cc2ccc(=O)oc12
inactive: Potency [2] | Potency [3] | Potency [4] | outcome [6] | Potency [7] | outcome [8] | outcome [9] | Potency [11] | outcome [13] | Potency [14] | Potency [15] | Potency [16]
inactive and 21.9 µM (active): Potency [12]

NC(N)=O
inactive: Potency [1] | Potency [2] | Potency [3] | Potency [17] | Potency [18] | Potency [4] | outcome [6] | Potency [7] | outcome [8] | outcome [19] | outcome [9] | Potency [11] | Potency [12] | outcome [13] | Potency [14] | Potency [15] | Potency [16]

CCCCCCCCCCCCCCCC(=O)O
inactive: Potency [1] | Potency [2] | Potency [3] | Potency [17] | Potency [18] | Potency [4] | outcome [6] | Potency [7] | outcome [8] | outcome [19] | outcome [9] | Potency [11] | Potency [12] | outcome [13] | Potency [14] | Potency [15] | Potency [16]

CC(O)CN(CCN(CC(C)O)CC(C)O)CC(C)O (configuration not stated)
inactive: Potency [1] | Potency [2] | Potency [3] | Potency [17] | Potency [18] | Potency [4] | outcome [6] | Potency [7] | outcome [8] | outcome [9] | Potency [11] | Potency [12] | outcome [13] | Potency [14] | Potency [15] | Potency [16]

CC(O)CO (configuration not stated)
inactive: Potency [1] | Potency [2] | Potency [3] | Potency [4] | Potency [5] | outcome [6] | Potency [7] | outcome [8] | outcome [19] | outcome [9] | activity change, positive = activation ([10]; at 8.39 µM (top of the series)) -3.08% | activity change, positive = activation ([10]; at 92.4 µM (top of the series)) -3.85% and -1.76% | Potency [11] | Potency [12] | outcome [13] | Potency [14] | Potency [15] | Potency [16]

OC(Cn1cncn1)(Cn1cncn1)c1ccc(F)cc1F
inactive: Potency [1] | Potency [2] | Potency [3] | Potency [4] | Potency [5] | outcome [6] | Potency [7] | outcome [19] | outcome [9] | activity change, positive = activation ([10]; at 42.5 µM (top of the series)) 4.61% | activity change, positive = activation ([10]; at 92.4 µM (top of the series)) 8.25% and 5.79% | Potency [11] | Potency [12] | outcome [13] | Potency [14] | Potency [15] | Potency [16]

Cc1ccc(C)c(OCCCC(C)(C)C(=O)O)c1
inactive: Potency [1] | Potency [2] | Potency [3] | Potency [4] | outcome [6] | Potency [7] | outcome [8] | outcome [9] | Potency [11] | Potency [12] | outcome [13] | Potency [14] | Potency [15] | Potency [16]

O=C(c1ccccc1)c1ccccc1
inactive: Potency [2] | Potency [3] | Potency [4] | Potency [7] | outcome [8] | outcome [19] | outcome [9] | Potency [11] | Potency [12] | outcome [13] | Potency [14] | Potency [15] | Potency [16]

NC(=O)c1cnccn1
inactive: Potency [1] | Potency [2] | Potency [3] | Potency [17] | Potency [18] | Potency [4] | Potency [5] | Potency [7] | outcome [8] | outcome [9] | activity change, positive = activation ([10]; at 42.5 µM (top of the series)) 4.26% | activity change, positive = activation ([10]; at 92.4 µM (top of the series)) -0.224% and -0.902% | Potency [11] | Potency [12] | outcome [13] | Potency [14] | Potency [15] | Potency [16]
